We go through nine molecules from PubChem BioAssay (NCATS).

Inconclusive results are not listed. Active and inactive are the calls of the source. Unless noted, calls come from the whole dose curve; as a rule, active = well fitted curve in either direction with a large enough effect (not every such curve was filed as active); inconclusive = small, poorly fitted or top-dose-only effect, or another doubt; inactive = flat fitted curve, though single readings scatter. A value given as a limit tells only on which side of the number the result lay.

In experiment [1] the target is Lysosomal acid glucosylceramidase (Homo sapiens) (UniProt P04062). Put plainly: Glucocerebrosidase-p2 (AID 348; in the data active = potency below about 10 µM; note: potency is the fitted concentration of half-maximal effect). To be noted: purified GBA, blue fluorogenic substrate, 40 min. The method, boiled down:
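Compounds titrated from 0.6 nM upwards against 0.2 nM enzyme in pH 5.9 citric acid/KH2PO4, taurocholate, tween-20; blue fluorogenic substrate 80 uM, 40 min room temperature, stopped and read Ex 365/Em 440 for AC50.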

Experiment [2] in a line: AP1 Signaling Pathway (AID 357).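 Note: ME-180 reporter cells stimulated with EGF at its EC50 level; % is set by controls: 0 for no effect and ±100 for the full control effect.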 Conditions: ME-180 AP-1-bla reporter, EGF-induced, beta-lactamase ratio, 5 h; at 7.69 µM (top of the series) unless noted. An outline of the steps: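 First, ME-180 AP-1-bla cells were cultured overnight at 37 °C in low-serum Opti-MEM. Next, titrated compounds with EC50 EGF were incubated 5 hours. Finally, CCF4 was added for 2.5 hours and the 460/530 nm ratio recorded.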

Experiment [3] is described as follows: NFAT Signaling Pathway (AID 444).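 Note: carbachol stimulus at about its EC50 of 1 µM final; % is set by controls: 0 for no effect and ±100 for the full control effect.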 Conditions: Jurkat NFAT-bla M1, carbachol, beta-lactamase ratio, 5 h; at 7.69 µM (top of the series) unless noted. An outline of the steps: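 Jurkat cells with NFAT-driven β-lactamase reporter and co-expressed M1 receptor, stimulated with carbachol (final 1 uM, ~EC50), compound titration, 5 h at 37 °C. CCF4 loaded 1 h at RT; 460/530 nm ratio gave %activity and AC50.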

A short description of experiment [4]: Stat Signaling Pathway (AID 446).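 Note: ME-180 cervical cancer cells given 40 pM IL-6 alongside compound; SIE-controlled beta-lactamase reporter measured as 460/530 nm FRET emission ratio; % is set by controls: 0 for no effect and ±100 for the full control effect.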 To be noted: ME-180 (cervical carcinoma) SIE beta-lactamase reporter, IL-6 stimulated, 5 h; at 7.69 µM (top of the series) unless noted. An outline of the steps:
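ME-180 SIE-bla cells; overnight plating; cpd + IL-6 40 pM, 5 h, 37 C; LiveBLAzer 2.5 h RT; 460/530 nm emission ratio. Normalized to 300 pM IL-6 and 125 nM JAK inhibitor controls.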

Experiment [5] deals with Glucocorticoid receptor (Homo sapiens) (UniProt P04150). Kind of experiment: GR-EFC Redistribution (AID 451; calls by dose curve; note: potency is the fitted concentration of half-maximal effect). Conditions: CHO-K1 GR-EFC translocation, beta-gal luminescence, 2 h. The method, boiled down:
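CHO-K1 cells expressing nuclear EA and GR-ED fragments of b-gal; compounds titrated up to 46 uM final, 2 h at 37 C. GR nuclear translocation read as complemented b-gal luminescence after 1 h RT detection.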

Experiment [6] has as its target Mitogen-activated protein kinase 10 (Mus musculus) (UniProt Q61831). Put plainly: JNK3 AlphaScreen Assay (AID 530).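 Note: kinase came from lysate of stimulated human HepG2 cells; signal reports phosphorylation of biotinylated GST-cJun 1-79 at Ser73 with 10 µM ATP; % is set by controls: 0 for no effect and ±100 for the full control effect.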 Conditions: JNK3 lysate, c-Jun phosphorylation; series mostly up to 57.1 µM. An outline of the steps:
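qHTS format: compounds tested as titrations against IL-1beta/TNF-alpha-activated HepG2 lysate JNK3 with biotin-GST-cJun substrate and 10 uM ATP at room temperature. Loss of anti-phospho-cJun AlphaScreen signal indicates inhibition.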

The target of experiment [7] is 3',5'-cyclic-AMP phosphodiesterase 4B (Homo sapiens) (UniProt Q07343). Kind of experiment: qHTS Assay for Inhibitors of PDE-IV (AID 607; active = well fitted activation curve with a large enough effect in the main read-out, with a control signal flat, not every such curve was filed as active; note: % of control where 0% means no effect). To be noted: HEK293 ACTOne CNG channel cells, membrane potential fluorescence; series mostly up to 22.9 µM. The method, boiled down: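 ACTOne HEK293 cells carry a modified cAMP-gated CNG channel and express endogenous PDE4; plated 1000 cells/well, compounds up to 22.9 uM final. Membrane-potential dye fluorescence (ex 535/em 590) was read; parental cells received 10 uM forskolin + 100 uM RO 20-1724.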
In general terms: Quantitative high-throughput screening tests each substance at several concentrations.

A short description of experiment [8]: qHTS Assay for Lipid Storage Modulators (AID 1519; calls by dose curve). Conditions: Drosophila S3 cells, BODIPY lipid droplet/cell ratio, laser cytometry, cells loaded with oleic acid; for activity change, negative = inhibition: at 57.5 µM (top of the series). The method, boiled down:
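Cells seeded at 5,000 per well were treated with compounds over a concentration series and loaded with oleic acid (400 uM, as added). Lipid droplet fluorescence (488 nm excitation, 500-530 nm channel) was read by laser-scanning cytometry and normalized to 20 uM Triacsin C.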

A short description of experiment [9]: Primary qHTS for small molecule stabilizers of the endoplasmic reticulum resident proteome: Secreted ER Calcium Modulated Protein (SERCaMP) assay (AID 1508630; active = well fitted curve in the direction sought with a large enough effect; an effect the other way counts as inactive or inconclusive; note: % is set by controls: 0 for no effect and ±100 for the full control effect). To be noted: SH-SY5Y GLuc-SERCaMP (Gaussia luciferase released on ER calcium loss) secretion, thapsigargin, luminescence; series mostly up to 38.4 µM. An outline of the steps: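 GLuc-SERCaMP-expressing SH-SY5Y cells, pretreated 16 h with compound, are challenged with thapsigargin to empty ER calcium stores; after 4 h, coelenterazine is added directly to the medium and luminescence is imaged.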

The target in experiment [10] is Cytochrome P450 3A4 (Homo sapiens) (UniProt P08684). Kind of experiment: qHTS Assay for Activators of Cytochrome P450 3A4 (AID 885; active = well fitted curve in the direction sought with a large enough effect; an effect the other way counts as inactive or inconclusive; note: nearly all actives have a fitted effect of over 65% in size). To be noted: recombinant CYP3A4, Luciferin-PPXE luminescence, 60 min; series mostly up to 57.1 µM. The method, boiled down:
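20nM CYP3A4 + 25uM Luciferin-PPXE (=KM), 200mM KPO4; cpd 10 min RT; NADPH regen, 60 min RT; stop w/ detection buffer, 20 min; luminescence. Normalized to 57 uM ketoconazole.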

Setting [11] is: measured here: cell count channel max response.
[12] abbreviates: measured here: lipid channel max response.

Cytochrome P450 3A4 (Homo sapiens), sequence (P08684 whole entry, looked up): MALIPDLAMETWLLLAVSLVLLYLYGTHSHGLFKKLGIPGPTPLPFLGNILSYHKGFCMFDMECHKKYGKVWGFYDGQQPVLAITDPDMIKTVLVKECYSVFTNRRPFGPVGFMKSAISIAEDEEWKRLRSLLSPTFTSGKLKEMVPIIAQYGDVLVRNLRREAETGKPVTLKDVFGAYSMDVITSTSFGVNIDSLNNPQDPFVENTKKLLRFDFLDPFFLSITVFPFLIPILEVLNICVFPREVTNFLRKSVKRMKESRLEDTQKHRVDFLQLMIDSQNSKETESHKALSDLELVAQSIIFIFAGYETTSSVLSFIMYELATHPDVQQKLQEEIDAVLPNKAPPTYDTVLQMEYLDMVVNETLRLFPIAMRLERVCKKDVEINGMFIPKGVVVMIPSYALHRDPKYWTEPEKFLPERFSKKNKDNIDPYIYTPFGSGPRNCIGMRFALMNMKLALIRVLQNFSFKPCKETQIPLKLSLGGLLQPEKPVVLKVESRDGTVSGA
3',5'-cyclic-AMP phosphodiesterase 4B (Homo sapiens), sequence (Q07343 whole entry, looked up): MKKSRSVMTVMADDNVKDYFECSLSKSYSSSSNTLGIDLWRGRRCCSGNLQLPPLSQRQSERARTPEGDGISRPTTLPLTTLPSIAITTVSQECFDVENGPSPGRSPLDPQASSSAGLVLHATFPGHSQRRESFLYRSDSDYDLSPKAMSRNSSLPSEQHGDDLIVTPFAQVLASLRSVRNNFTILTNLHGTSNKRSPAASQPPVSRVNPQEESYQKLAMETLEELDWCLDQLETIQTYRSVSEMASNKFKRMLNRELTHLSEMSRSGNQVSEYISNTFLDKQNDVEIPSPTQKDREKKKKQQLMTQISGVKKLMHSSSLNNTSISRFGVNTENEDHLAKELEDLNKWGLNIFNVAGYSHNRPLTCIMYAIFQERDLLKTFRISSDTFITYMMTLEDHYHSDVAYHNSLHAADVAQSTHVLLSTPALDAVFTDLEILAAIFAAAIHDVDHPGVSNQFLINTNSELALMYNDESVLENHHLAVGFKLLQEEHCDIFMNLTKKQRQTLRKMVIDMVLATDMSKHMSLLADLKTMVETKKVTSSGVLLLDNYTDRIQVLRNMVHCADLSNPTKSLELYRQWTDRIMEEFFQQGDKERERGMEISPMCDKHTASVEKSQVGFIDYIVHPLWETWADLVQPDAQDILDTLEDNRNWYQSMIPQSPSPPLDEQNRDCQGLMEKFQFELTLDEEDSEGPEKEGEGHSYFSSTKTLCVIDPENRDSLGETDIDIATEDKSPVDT
Lysosomal acid glucosylceramidase (Homo sapiens), sequence (P04062 whole entry, looked up): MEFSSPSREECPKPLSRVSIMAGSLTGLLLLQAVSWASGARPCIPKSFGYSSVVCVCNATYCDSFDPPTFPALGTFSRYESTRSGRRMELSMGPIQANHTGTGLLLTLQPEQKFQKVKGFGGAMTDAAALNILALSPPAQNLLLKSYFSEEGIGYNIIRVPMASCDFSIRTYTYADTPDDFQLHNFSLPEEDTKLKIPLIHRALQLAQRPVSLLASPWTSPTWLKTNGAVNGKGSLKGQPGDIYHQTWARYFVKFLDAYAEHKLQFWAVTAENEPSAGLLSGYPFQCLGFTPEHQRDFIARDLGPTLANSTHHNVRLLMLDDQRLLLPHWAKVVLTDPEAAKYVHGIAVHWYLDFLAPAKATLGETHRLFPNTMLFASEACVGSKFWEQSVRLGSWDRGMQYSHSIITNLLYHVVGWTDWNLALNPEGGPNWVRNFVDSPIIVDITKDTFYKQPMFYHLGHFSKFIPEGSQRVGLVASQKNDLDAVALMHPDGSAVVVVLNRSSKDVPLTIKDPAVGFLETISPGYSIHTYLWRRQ
Glucocorticoid receptor (Homo sapiens), sequence (P04150 whole entry, looked up, the tested form may be a part): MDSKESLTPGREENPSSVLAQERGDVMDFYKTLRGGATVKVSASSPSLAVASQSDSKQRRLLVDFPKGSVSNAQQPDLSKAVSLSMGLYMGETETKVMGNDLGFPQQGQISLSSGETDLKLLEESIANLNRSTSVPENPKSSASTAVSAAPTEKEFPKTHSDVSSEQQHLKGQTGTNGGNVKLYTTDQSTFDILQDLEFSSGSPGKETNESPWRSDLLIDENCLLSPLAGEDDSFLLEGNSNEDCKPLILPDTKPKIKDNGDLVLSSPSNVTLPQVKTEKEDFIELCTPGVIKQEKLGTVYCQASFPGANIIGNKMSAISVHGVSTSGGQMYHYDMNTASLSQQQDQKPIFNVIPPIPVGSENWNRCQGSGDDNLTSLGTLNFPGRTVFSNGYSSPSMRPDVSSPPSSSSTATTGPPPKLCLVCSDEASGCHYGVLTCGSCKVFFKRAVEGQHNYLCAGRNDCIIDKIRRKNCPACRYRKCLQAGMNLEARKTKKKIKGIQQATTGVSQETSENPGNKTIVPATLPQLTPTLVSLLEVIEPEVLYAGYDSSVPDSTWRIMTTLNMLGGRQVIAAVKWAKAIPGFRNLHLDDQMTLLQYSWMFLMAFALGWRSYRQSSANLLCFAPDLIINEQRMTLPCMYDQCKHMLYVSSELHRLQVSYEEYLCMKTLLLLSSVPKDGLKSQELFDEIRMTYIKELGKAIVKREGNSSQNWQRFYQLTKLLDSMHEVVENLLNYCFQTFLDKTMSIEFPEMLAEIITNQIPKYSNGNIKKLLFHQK

Turning to `Cn1cccc1C(=O)N1CCC2(CC1)CN(C(=O)Nc1cccc(C#N)c1)C2`, the Potency in experiment [1] was > 11.4 µM (inactive); in experiment [5], > 46 µM (inactive). The values for the activity change, negative = inhibition in [2], in [3] and in experiment [8] were -22.3% (inactive), -2.19% (inactive) and 4.61% (inactive), respectively. Also, the activity, negative = inhibition in [4] was -3.02% (inactive). Moreover, the Potency entry in experiment [6] and in experiment [7] was “inactive” throughout. The max response in experiment [8] (setting [11]) was found to be 11.3%; in [8] (setting [12]), 18.4%. For the same molecule, in experiment [9], the outcome was inactive.
As for `CC(=O)N1CCC2(CCCN(Cc3cc(C(F)(F)F)cc(C(F)(F)F)c3)C2)CC1`, the results for the Potency in experiment [1] and in [5] were > 11.4 µM (inactive) and > 46 µM (inactive), respectively. Further, the activity change, negative = inhibition in experiment [2] is 7.77% (inactive); in experiment [3], 23.8% (inactive); in experiment [8], 4.05% (inactive). Moreover, the activity, negative = inhibition in experiment [4] is -2.82% (inactive). In addition, the Potency entry in [6], in experiment [7] and in experiment [10] was “inactive” in each case. Also, the max response in experiment [8] (setting [11]) came out at 1.79%; in experiment [8] (setting [12]) it was 9.32%. In addition, the result in experiment [9] was inactive.
For `Cn1cccc1C(=O)N1CCC2(CC1)CN(C(=O)Nc1cccc(F)c1)C2`, the Potency in experiment [1] is > 11.4 µM (inactive); in experiment [5], > 46 µM (inactive). In addition, the activity change, negative = inhibition in [2] was 5.05% (inactive); in experiment [3], 6.99% (inactive); in experiment [8] it was 2.3% (inactive). Besides, the activity, negative = inhibition in [4] was -4.36% (inactive). The Potency entry in experiment [6] and in experiment [7] was “inactive” each time. Moreover, the max response in experiment [8] (setting [11]) was -3.47%; in experiment [8] (setting [12]) it was 0.81%. For the same molecule, in [9], the outcome was inactive.
As to `O=C(c1csnn1)N1CCC2(CCCN(c3cccc(-c4ccccc4)c3)C2)CC1`, the Potency in experiment [1] was > 11.4 µM (inactive); in experiment [5], > 46 µM (inactive). For the same molecule, the activity change, negative = inhibition in experiment [2] is -12.3% (inactive); in experiment [3], -13.8% (inactive); in [8], -16.4% (inactive). In [4], the activity, negative = inhibition is -5.72% (inactive). Besides, the Potency entry in [6] and in [7] was “inactive” each time. Further, the max response is 9.62% in experiment [8] (setting [11]) and -3.2% in experiment [8] (setting [12]). Besides, the outcome in experiment [9] was inactive.
As for `O=S(=O)(c1ccccc1)N1CCC2(CCN(c3ccc(-c4ccccc4)cc3)CC2)CC1`, the figures for the Potency in experiment [1] and in experiment [5] were > 11.4 µM (inactive) and > 46 µM (inactive), respectively. Also, the results for the activity change, negative = inhibition in experiment [2], in experiment [3] and in experiment [8] were 1.76% (inactive), 11.9% (inactive) and 5.32% (inactive), respectively. In addition, the activity, negative = inhibition in experiment [4] is -10.3% (inactive). Further, the Potency entry in [6], in experiment [7] and in experiment [10] was “inactive” throughout. Further, the max response was 18.6% in experiment [8] (setting [11]) and 22.9% in [8] (setting [12]). In addition, in experiment [9], the outcome was inactive.
For the molecule `N#Cc1cccc(NC(=O)N2CC[C@@]3(CCCN(C(=O)c4cnccn4)C3)C2)c1`, the values for the Potency in experiment [1] and in [5] were > 11.4 µM (inactive) and > 46 µM (inactive), respectively. The activity change, negative = inhibition in [2] is -6.32% (inactive); in [3], 12.8% (inactive); in experiment [8], 8.9% (inactive). In addition, the activity, negative = inhibition in experiment [4] is 3.28% (inactive). In addition, the Potency entry in [6] and in experiment [7] was “inactive” in each case. Moreover, the max response in experiment [8] (setting [11]) came to 14.7%; in experiment [8] (setting [12]), 23.6%. For the same molecule, the outcome in experiment [9] was inactive.
Regarding `O=C(Nc1ccccc1)N1CC[C@@]2(CCCN(C(=O)c3cccc(F)c3)C2)C1`, the Potency in experiment [1] is > 11.4 µM (inactive); in [5], > 46 µM (inactive). Also, the activity change, negative = inhibition in [2] was -10.5% (inactive); in experiment [3], -6.63% (inactive); in experiment [8], 5.88% (inactive). For the same molecule, in experiment [4], the activity, negative = inhibition was 4.89% (inactive). Besides, the Potency result in experiment [6], in experiment [7] and in experiment [10] was “inactive” each time. The max response was found to be 19.2% in [8] (setting [11]) and 27.2% in experiment [8] (setting [12]). In addition, the outcome in [9] was inactive.
As for `O=C(c1cccc(F)c1)N1CCC[C@@]2(CCN(c3ncccn3)C2)C1`, the figures for the Potency in [1] and in [5] were > 11.4 µM (inactive) and > 46 µM (inactive), respectively. Further, the activity change, negative = inhibition in [2] was -17.6% (inactive); in [3], 10.1% (inactive); in [8], 3.33% (inactive). Also, the activity, negative = inhibition in experiment [4] was 1.15% (inactive). The Potency entry in experiment [6] and in experiment [7] was “inactive” each time. For the same molecule, the results for the max response in experiment [8] (setting [11]) and in [8] (setting [12]) were 7.74% and 15.7%, respectively. Also, the result in [9] was inactive.
Regarding `Cc1noc(C)c1C(=O)N1CCC[C@@]2(CCN(C(c3ccccc3)c3ccccc3)C2)C1`, the Potency in experiment [1] was > 11.4 µM (inactive); in [5], > 46 µM (inactive). The activity change, negative = inhibition in experiment [2] is -7.96% (inactive); in experiment [3] it was -12.7% (inactive); in experiment [8], 2.35% (inactive). Further, in [4], the activity, negative = inhibition was -6.89% (inactive). Moreover, the Potency entry in experiment [6] and in experiment [7] was “inactive” each time. Further, the max response in experiment [8] (setting [11]) turned out to be 12.4%; in experiment [8] (setting [12]), 16.6%. Also, the outcome in [9] was inactive.
